PubChem BioAssay (Tox21)
The source made the active and inactive calls. Calls follow the shape of the full dose curve.

Target: Acetylcholinesterase (Homo sapiens) (UniProt P22303)
Test: Acetylcholinesterase (AChE) small molecule antagonists: enzyme-based qHTS assay with human liver microsomes (AID 1347399); also: nearly all actives have a fitted effect of over 60% in size
Settings: Potency: qHTS inhibition; outcome: qHTS inhibition; series mostly up to 115 µM; activity change, negative = inhibition: at the top concentration
Source text: National Center for Advancing Translational Sciences [NCATS]
Division of Preclinical Innovation [DPI]
U.S. Environmental Protection Agency [EPA]
National Institutes of Environmental Health Sciences [NIEHS]
National Toxicology Program [NTP]
U.S. Food and Drug Administration [FDA]
Acetylcholinesterase (AChE) is the primary cholinesterase in the body that hydrolyzes a key neurotransmitter, acetylcholine. Inhibition of AChE activity can lead to neurotoxicity. The known inhibitors include organophosphorous pesticides (OP), chemical warfare agents, drugs, and various phytochemicals. Some compounds like OP compounds may need metabolic activation to be active AChE inhibitors. The cytochrome P450 (CYP) superfamily in the human microsomes is responsible for the metabolism of various endogenous and exogenous compounds.
An enzyme-based assay with the recombinant human AChE, human liver microsomes and Amplite Colormetric acetylcholinesterase assay kit (AAT Bioquest, Sunnyvale, CA) was used to evaluate compounds in the Tox21 10K library that need metabolic activation for AChE inhibition. The assay uses 5, 5-dithiobis-(2-nitrobenzoic acid) (DTNB) to quantify the thiocholine produced from the hydrolysis of acetylthiocholine by AChE.
Tox21 Assay Protocol Summary:
For the enzyme-based AChE assay with microsomes addition, a mixture of human AChE (50 mU/mL) and human liver microsomes (0.25 mg/mL, final concentration) in 3 uL/well was dispensed into black, clear-bottom 1536-well plates using a Multidrop Combi dispenser (Thermo Scientific, MA). Then, 23 nL of compound or DMSO (vehicle control) was transferred into the assay plates by a Pintool Station (Wako Automation, CA). Following compound addition, 1 uL of NADPH (0.25 mg/mL, final concentration) was transferred to the assay plate by a Flying Reagent Dispenser (Beckman Coulter, CA). The plates were incubated for 30 min at 37 C and 5% CO2, followed by the addition of 4 uL of colorimetric detection cocktail solution (DTNB, acetylthiocholine) into each well using a Flying Reagent Dispenser (Beckman Coulter, CA) and then 10 min incubation at room temperature.
% is scaled to controls: 0 for no effect and ±100 for the full control effect.

Sequence of Acetylcholinesterase (Homo sapiens) (P22303 whole entry, looked up): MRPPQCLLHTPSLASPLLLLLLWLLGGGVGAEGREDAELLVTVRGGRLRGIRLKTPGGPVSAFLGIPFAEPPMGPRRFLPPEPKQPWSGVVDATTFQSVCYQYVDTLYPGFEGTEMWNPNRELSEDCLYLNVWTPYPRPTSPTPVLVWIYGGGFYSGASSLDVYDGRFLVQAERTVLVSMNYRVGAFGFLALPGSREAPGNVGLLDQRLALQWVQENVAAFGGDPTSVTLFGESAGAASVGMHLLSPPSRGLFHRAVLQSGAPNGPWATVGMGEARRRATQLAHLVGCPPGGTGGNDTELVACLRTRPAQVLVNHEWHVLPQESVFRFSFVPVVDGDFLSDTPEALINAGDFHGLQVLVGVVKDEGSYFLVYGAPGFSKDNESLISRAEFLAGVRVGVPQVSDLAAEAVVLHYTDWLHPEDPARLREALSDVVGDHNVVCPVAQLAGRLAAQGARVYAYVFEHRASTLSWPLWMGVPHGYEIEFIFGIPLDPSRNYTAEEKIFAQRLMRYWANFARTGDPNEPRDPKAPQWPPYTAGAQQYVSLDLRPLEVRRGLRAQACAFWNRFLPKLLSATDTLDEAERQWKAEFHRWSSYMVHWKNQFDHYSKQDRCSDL

Compound | activity change, negative = inhibition | Potency
O=S(=O)(Oc1ccc(Cl)cc1)c1ccccc1 | 1.98% (inactive) | –
CC1(C)Oc2ccc(C#N)cc2[C@@H](N2CCCC2=O)[C@@H]1O | -6.63% [at 53 µM] (inactive) | –
O=C(/C=C/C=C/c1ccc2c(c1)OCO2)N1CCCCC1 | – | inactive
Cc1ccc2c(Cl)cc(Cl)c(O)c2n1 | -0.59% [at 53 µM] (inactive) | –
CC(=O)OC[C@H]1O[C@@](COC(C)=O)(O[C@H]2O[C@H](COC(C)=O)[C@@H](OC(C)=O)[C@H](OC(C)=O)[C@H]2OC(C)=O)[C@@H](OC(C)=O)[C@@H]1OC(C)=O | – | inactive
CC(C)CCOC(=O)/C=C/c1ccccc1 | 0.682% (inactive) | –
CCCCC(CC)CO (stereo not given) | – | inactive
O=S(=O)(O)c1ccc(N=Nc2c(O)ccc3cc(S(=O)(=O)O)ccc23)cc1 | – | inactive
OC[C@@H](O)[C@@H](O[C@@H]1O[C@H](CO)[C@H](O)[C@H](O)[C@H]1O)[C@H](O)[C@@H](O)CO | – | inactive
CC(C)OC(=O)c1ccccc1 | 0% (inactive) | –
OCC(c1ccc(Cl)cc1)c1ccc(Cl)cc1 | -1.33% (inactive) | –
Clc1ccc2c(c1)Nc1ccccc1S2 | 0.666% [at 53 µM] (inactive) | –
CCC(=O)c1cccc(Cl)c1 | -1.06% (inactive) | –
CC(C)Cc1ccc(CC(=O)O)cc1 | -0.084% [at 53 µM] (inactive) | –
CCCCCCCCCCCCCC(=O)O | – | inactive
Cc1cccc2c1cc1ccc3cccc4ccc2c1c34 | 1.76% (inactive) | –
C[N+]1(CC2COC(c3ccccc3)(c3ccccc3)O2)CCCCC1 (stereo not given) | 4.03% [at 23.6 µM] (inactive) | –
O=C(O)CCCc1c[nH]c2ccccc12 | 0.611% (inactive) | –
C[C@H]1C[C@H](O)c2ccsc2S1(=O)=O | 1.02% [at 53 µM] (inactive) | –
CCCC(C)C(=O)OCC (stereo not given) | 8.16% (inactive) | –

Compound | activity change, negative = inhibition | Potency
CCN(CC)c1ccc(C=O)c(O)c1 | -9.88% (inactive) | –
CC(=O)[C@H]1CC[C@H]2[C@@H]3CC=C4C[C@@H](O)CC[C@]4(C)[C@H]3CC[C@]12C | – | inactive
CC(=O)c1ccc(C(C)=O)cc1 | -1.19% (inactive) | –
CCCCCCCCCCCCCCCCI | 0.294% [at 23.6 µM] (inactive) | –
CC(=O)OCCC(C)C | – | inactive
CCCOC(=O)c1ccccc1 | – | inactive
CC(=O)OCc1ccccc1 | – | inactive
CC(=O)c1ccc(O)c(C(N)=O)c1 | -0.142% [at 53 µM] (inactive) | –
CC(=O)c1ccc([N+](=O)[O-])cc1 | -3.07% (inactive) | –
CCc1ccc(CC)cc1 | 0.682% (inactive) | –
CCCC/C=C/C=C\C=O | -1.07% (inactive) | –
CC1COC(Cn2cncn2)(c2ccc(Oc3ccc(Cl)cc3)cc2Cl)O1 (stereo not given) | -0.81% (inactive) | –
OC(Cc1ccccc1Cl)(Cn1[nH]cnc1=S)C1(Cl)CC1 (stereo not given) | 1.58% (inactive) | –
COc1ccc(O)cc1 | – | inactive
C=C[C@@]1(C)CC(=O)[C@]2(O)[C@@]3(C)[C@@H](O)CCC(C)(C)[C@@H]3[C@H](O)[C@H](OC(C)=O)[C@@]2(C)O1 | – | inactive
CN1C(=O)CC(c2ccccc2)C1=O (stereo not given) | -1.95% [at 53 µM] (inactive) | –
C#CC(C)(CC)OC(=O)c1ccccc1C(=O)O (stereo not given) | -0.325% [at 53 µM] (inactive) | –
OCC(O)CS (stereo not given) | – | inactive
COc1ccc(CN(CCN(C)C)c2ccccn2)cc1 | – | inactive
COc1ccc(N=[N+]([O-])c2ccc(OC)cc2)cc1 | 2.48% (inactive) | –
